This is a sample that favours compounds with a hit; in the whole collection about 2.3% have one here.
Coupling enz – counter-screen for Giardia aldolase inhibitors: coupling enzyme system; AID 2472; activity change, negative = inhibition, % at 58.2 µM, hits read low; coupling enzyme system counterscreen, AmpLite Red fluorescence; 290,000 compounds, 0.67% hits; in the data active = activity change below about -30%
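Final compound at 57.5 uM, incubated 10 min at RT with coupling enzyme reagent (glyceraldehyde-3-phosphate), then 20 min with substrate and AmpLite Red detection. Fluorescence read at 525/598 nm; tests interference with the coupling assay, not aldolase inhibition.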
Tau fluor cs – counter-screen for tau fibril formation inhibitors | tau K18 P301L Alexa594 fluorescence, heparin fibrillization | Potency, µM (series often up to 57.7 µM), for the others: at the top dose activity change, negative = decrease | 280,000 compounds, 0.93% hits | AID 1463; also: potency is read from the fitted curve at half-maximal effect; nearly all actives have a fitted effect of over 55% in size
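Human K18 P301L tau (15 uM unlabeled plus 0.24 uM Alexa 594-labeled, final) in 100 mM sodium acetate pH 7 was mixed with compound and 20 uM heparin and incubated 6 hr at 37 C.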
Tau FP inhib – tau fibrillization inhibition (FP) | P10636 | K18 P301L tau heparin fibrillization, Alexa594 FP, 6 h | Potency, µM (top dose mostly 57.7 µM), for inactives: top-dose activity, negative = inhibition, actives largely listed as inhibitors | 280,000 compounds, 0.39% hits | AID 1468; also: potency is read from the fitted curve at half-maximal effect; nearly all actives have a fitted effect of over 55% in size
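Human K18 P301L fragment (15 uM unlabeled plus 0.24 uM Alexa 594-labeled) in 100 mM sodium acetate pH 7 with compound, aggregation induced by 20 uM heparin for 6 hr at 37 C. ThT (30 uM) added for 1 hr, then Alexa 594 FP read.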
Tau fibril ThT – inhibitors of human tau fibril formation, thioflavin T binding; P10636; recombinant tau K18 P301L (four-repeat tau fragment), heparin-induced fibrillization, ThT fluorescence; Potency, µM (top dose mostly 57.4 µM), for the others: top-dose activity, negative = inhibition, usual class: inhibitors; 270,000 compounds, 2.1% hits; also: potency is read from the fitted curve at half-maximal effect; nearly all actives have a fitted effect of over 55% in size
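Aggregation was driven by heparin (20 uM final) acting on recombinant tau […] bearing P301L in 100 mM sodium acetate pH 7; fibrils were detected with Thioflavin T.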
USP1 inh – inhibitors of human USP1/UAF1 deubiquitinase | O94782 | Potency, µM (series often up to 57.1 µM), for the others: at the highest dose activity change, negative = inhibition, usual class: inhibitors | 390,000 compounds, 0.23% hits | recombinant USP1/UAF1, Ub-Rhodamine cleavage fluorescence; also: potency is read from the fitted curve at half-maximal effect; nearly all actives have a fitted effect of over 60% in size
Target sequence (O94782 whole entry, looked up): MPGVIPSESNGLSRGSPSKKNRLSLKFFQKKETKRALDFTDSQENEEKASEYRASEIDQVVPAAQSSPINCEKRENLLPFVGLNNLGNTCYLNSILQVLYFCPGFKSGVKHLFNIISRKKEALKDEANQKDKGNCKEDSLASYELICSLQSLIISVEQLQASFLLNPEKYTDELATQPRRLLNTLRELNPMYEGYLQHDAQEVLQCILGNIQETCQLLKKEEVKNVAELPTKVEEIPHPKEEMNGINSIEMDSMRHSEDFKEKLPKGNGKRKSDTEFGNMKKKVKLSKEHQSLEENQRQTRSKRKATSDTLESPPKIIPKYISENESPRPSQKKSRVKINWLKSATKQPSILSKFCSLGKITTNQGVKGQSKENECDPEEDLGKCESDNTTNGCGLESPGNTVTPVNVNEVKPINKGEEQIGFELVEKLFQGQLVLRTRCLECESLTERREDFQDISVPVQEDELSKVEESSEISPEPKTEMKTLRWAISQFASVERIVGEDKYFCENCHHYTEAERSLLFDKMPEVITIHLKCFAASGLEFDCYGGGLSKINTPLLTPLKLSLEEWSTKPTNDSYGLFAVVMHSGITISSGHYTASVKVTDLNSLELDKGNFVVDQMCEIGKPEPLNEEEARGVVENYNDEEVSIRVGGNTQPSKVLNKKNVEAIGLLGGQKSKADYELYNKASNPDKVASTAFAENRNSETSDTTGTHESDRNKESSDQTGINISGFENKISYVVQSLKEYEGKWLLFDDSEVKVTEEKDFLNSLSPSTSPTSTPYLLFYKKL
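Step one: compound is pinned into 1nM USP1/UAF1 in HEPES pH 7.8 buffer with TCEP. Step two: 15 min room-temperature incubation. Step three: Ub-Rho (150nM final) starts cleavage, tracked by fluorescence over six one-minute reads.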
Numbers without * were called inactive; [ ] = dose if it differs, or a comment. Unless noted, calls follow the shape of the dose curve; as a rule, active = well fitted curve in the direction sought with a large enough effect; inconclusive = small, poorly fitted or top-dose-only effect, or another doubt; inactive = no such curve, though single readings can be large; an effect the other way counts as inactive or inconclusive. % is scaled to controls: 0 for no effect and ±100 for the full control effect.

Results for O=c1cc(-c2ccc(F)cc2)nc(SCc2nc(-c3ccc(Cl)cc3)no2)[nH]1 ?
Tau fluor cs: 16.1%; Tau FP inhib: inconclusive; Tau fibril ThT: 11.0%; USP1 inh: inconclusive

Results for COc1ccccc1NC(=O)Cn1c(=O)n(-c2cccc(Cl)c2)c(=O)c2c1c1cc(C)ccc1n2C ?
Tau fluor cs: -8.5%; Tau FP inhib: -9.2%; Tau fibril ThT: 0.3%; USP1 inh: -0.8%

Results for COc1cc(N(C(C)=O)c2ccc(O)c(C(=O)O)c2)c2ncccc2c1 ?
USP1 inh: 31.6µM*

Results for C=CCN1C(=O)/C(=C2/Sc3ccccc3N2CC)SC1=S ?
Coupling enz: 1.7; USP1 inh: 2.7%

How did Cc1nn2c(=O)cc(COc3ccc(/C=C(\C#N)C(=O)Nc4ccc(F)cc4)cc3)nc2s1 do in these assays?
Tau fluor cs: 5.5%; Tau FP inhib: 5.2%; Tau fibril ThT: inconclusive; USP1 inh: -28.5%

How did COc1ccccc1NCC(O)Cn1c2ccccc2c2ccccc21 (configuration not stated) do in these assays?
Coupling enz: -4.6; Tau fluor cs: 10µM*[quencher]; Tau FP inhib: inconclusive; Tau fibril ThT: inconclusive; USP1 inh: -14.3%

How did O=C(CCS(=O)(=O)c1ccc(Br)s1)Nc1c(F)cccc1F do in these assays?
Tau fluor cs: -8.8%; Tau FP inhib: -4.9%; Tau fibril ThT: -3.8%; USP1 inh: 8.5%

Results for COc1cccc(N2CCN(S(=O)(=O)c3ccc(-c4ccno4)cc3OC)CC2)c1 ?
Tau fluor cs: inconclusive; Tau FP inhib: -2.5%; Tau fibril ThT: -11.7%; USP1 inh: -22.9%

Results for O=C(NCc1ccccc1)c1c[nH]c2ccc(F)cc2c1=O ?
Coupling enz: 0.1; USP1 inh: -0.7%

How did COc1ccccc1/C=C/C(=O)/C=C/c1ccccc1O do in these assays?
Coupling enz: -12.5; Tau fluor cs: -27.7%; Tau FP inhib: inconclusive; Tau fibril ThT: 14.1µM*; USP1 inh: -25.2%

How did Cc1ccc2nc(-c3ccc(NC(=S)NC4CC(C)(C)NC(C)(C)C4)cc3)sc2c1 do in these assays?
Coupling enz: -0.6; Tau fluor cs: 7.94µM*[quencher]; Tau FP inhib: 11.2µM*; Tau fibril ThT: inconclusive; USP1 inh: -14.8%

How did CCN(CCCNC(=O)c1cc2cc3cc(C)ccc3nc2s1)c1cccc(C)c1 do in these assays?
Tau fluor cs: 7.94µM*[quencher]; Tau FP inhib: 10.2%; Tau fibril ThT: inconclusive; USP1 inh: -29.0%

What do the screens show for `C=CCSC(=C(C#N)C#N)c1cc2c([nH]1)CCCC2`?
Coupling enz: 4.8; Tau fluor cs: inconclusive; Tau FP inhib: -1.3%; Tau fibril ThT: 10µM*; USP1 inh: -11.8%

What do the screens show for `N#Cc1ccc(N=c2ssnc2Cl)cc1`?
Coupling enz: 4.2; Tau fluor cs: -16.7%; Tau FP inhib: inconclusive; Tau fibril ThT: 20µM*; USP1 inh: -43.7%

What do the screens show for `CCn1c2ccccc2c2cc(NC(=O)CSc3nnc(-c4ccc(OC)c(OC)c4)n3N)ccc21`?
Coupling enz: -2.0; Tau fluor cs: inconclusive; Tau FP inhib: 13.4%; Tau fibril ThT: inconclusive; USP1 inh: -1.0%

How did O=C(O)c1ccc(NC2=C(Cl)C(=O)c3ccccc3C2=O)cc1 do in these assays?
Coupling enz: 19.0; Tau fluor cs: 1.78µM*[quencher]; Tau FP inhib: 3.55µM*; Tau fibril ThT: 1.41µM*; USP1 inh: -24.7%

How did COc1ccc2cc3c(N)nn(C(=O)Cc4c[nH]c5ccccc45)c3nc2c1 do in these assays?
Coupling enz: -3.0; Tau fluor cs: 20µM*[quencher]; Tau FP inhib: 3.1%; USP1 inh: -3.2%

What do the screens show for `COc1ccc(NC(=O)c2cnc(N3CCCCC3)c3ccccc23)cc1Cl`?
Tau fluor cs: inconclusive; Tau FP inhib: -16.7%; Tau fibril ThT: -7.2%; USP1 inh: -18.4%

Results for CCc1ccc2oc(-c3cc(NC(=O)c4cccs4)ccc3Cl)nc2c1 ?
Tau fluor cs: inconclusive; Tau FP inhib: 12.6µM*; Tau fibril ThT: -7.9%; USP1 inh: -22.6%
